# Laboratory results reported in the supplement of paper PMC5919970.
# Where a name gives a salt, the structure may show the parent alone. The full ranking holds about 2,000 compounds; the median of “fractional viability relative to vehicle” is about 0.91, and the lowest 2% start at about 0.045. The entries come from a sample that favours the lowest values as a whole.
# Test system: TYKNU
# Assay: fractional viability relative to vehicle; TYKNU is a high-grade serous ovarian cancer line; higher = less growth inhibition
# Conditions: 72 h
# Procedure, shortened: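 Drug treatment lasted 72 h, with cells grown at 37 °C in 5% CO2 in RPMI 1640 supplemented with 10% FBS. Beforehand, TYKNU control cells or their lentiCRISPRv2 knockout derivatives had been seeded at 500 cells per well into drug-stamped 384-well plates carrying a ~2100-compound library at 2 or 10 μM, in duplicate. Viability came from Cell Titer Glo luminescence, with averaged duplicate treatment wells normalised to duplicate control wells in the same plate position.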
# [1] = 2uM, genotype: DNM1L knockout (sgDNM1L #1)
# [2] = 2uM, genotype: sgCTRLA1 (non-targeting control)
# [3] = 10uM, genotype: DNM1L knockout (sgDNM1L #1)
# [4] = 10uM, genotype: sgCTRLA1 (non-targeting control)
SMILES,fractional viability [1],fractional viability [2],fractional viability [3],fractional viability [4]
Cc1ncc(Cl)cc1NCc1ccc(C(=O)N[C@@H](CC2CCCC2)C(=O)NC2CC2)s1,0.845,0.992,0.838,0.778
CCOc1ccc(Cc2cc([C@@H]3O[C@H](SC)[C@@H](O)[C@H](O)[C@H]3O)ccc2Cl)cc1 [Sotagliflozin (LX4211)],0.825,1.02,0.592,0.694
COC(=O)C[C@H](NC(=O)[C@H](C)NC(=O)[C@@H](NC(=O)OCc1ccccc1)C(C)C)C(=O)CF,0.89,1.14,0.837,1.1
COc1cc(N2CCC(N)CC2)ccc1Nc1ncc(Cl)c(-c2c[nH]c3ccccc23)n1,0.359,0.386,0.0459,0.0363
CCOc1cc(N2CCC(O)CC2)ccc1Nc1ncc2c(n1)N(C)c1ccccc1C(=O)N2C,0.651,0.842,0.539,0.531
CNC(=O)c1ccccc1Nc1nc(Nc2ccc(N3CCOCC3)cc2OC)ncc1Cl,0.85,0.837,0.292,0.206
CN(N=O)C(=O)NC1C(O)OC(CO)C(O)C1O (stereo unspecified) [Streptozotocin (STZ)],1.1,1.2,0.905,1.2
C/C(=N\NC(=O)c1cccc(S(=O)(=O)N2CCOCC2)c1)c1cc(Cl)ccc1O,0.348,0.356,0.242,0.136
COc1cc(-c2cc(-c3ccc(N4CCNCC4)cc3)cnc2C)cc(OC)c1OC,0.714,1.02,0.834,0.772
c1cc(-c2cnn3cc(-c4ccc(N5CCNCC5)cc4)cnc23)c2cccnc2c1,0.0431,0.069,0.0409,0.021
COc1ccc(-c2cnc3c(-c4cccc5ncccc45)cnn3c2)cc1,1.18,1.28,1.1,1.2
CNC(=O)c1cccc(-c2ccc3c(N4CCOC[C@@H]4C)nc(N4CCOC[C@@H]4C)nc3n2)c1,0.277,0.218,0.201,0.237
CCCCCCCc1ccc(CCc2cccc(O)c2C(=O)O)cc1,0.825,1.04,0.896,0.765
CCCCCCCCc1ccc(CCC(N)(CO)CO)cc1 [Fingolimod (FTY720) HCl],0.722,1.02,0.0372,0.0418
CCCCCCCCCCCCc1ccc(S(=O)(=O)Nc2nncs2)cc1,0.997,1.07,0.843,0.966
CCCCc1nc2cc(/C=C/C(=O)NO)ccc2n1CCN(CC)CC [Pracinostat (SB939)],0.146,0.22,0.0823,0.0879
O=C1NC(=O)/C(=C/c2ccc3nccc(-c4ccncc4)c3c2)S1,0.556,0.7,0.21,0.219
CCCCCCCCCCCC[N+](C)(C)CCOc1ccccc1 [Domiphen Bromide],0.558,0.882,0.0673,0.0826
CCCCCCCCCCCCCCCC[N+](C)(C)C [Cetrimonium Bromide (CTAB)],0.311,0.295,0.0593,0.0171
CCCCCCCCCCCCCCCCO [1-Hexadecanol],0.833,1.09,0.879,1.1
COc1ccc(-n2c(SCCCN3C(=O)c4cccc5cccc(c45)C3=O)nnc2-c2ccncc2)cc1,0.722,0.945,0.895,0.738
Nc1nccc(Oc2ccc(NC(=O)c3c[nH]cc(-c4ccc(F)cc4)c3=O)cc2F)c1Cl,1.09,1.05,0.598,0.808
CC1(C)CCC2=C(O1)c1ccccc1C(=O)C2=O [Beta-Lapachone],0.128,0.0912,0.0219,0.023
CC1=CC(=O)c2ccccc2C1=O [Menadione],0.872,1.1,0.952,0.951
N#C/C(=C(/N)Sc1ccc(N)cc1)c1ccccc1C(F)(F)F,0.881,0.905,0.626,0.785
OC[C@H]1O[C@@H](c2ccc(Cl)c(Cc3ccc(O[C@H]4CCOC4)cc3)c2)[C@H](O)[C@@H](O)[C@@H]1O,0.8,1.06,0.788,0.819
Oc1cc2c(cc1O)[C@@H]1c3ccc(O)c(O)c3OC[C@]1(O)C2 [Hematoxylin],0.878,1.11,0.861,0.977
CCOC(=O)[C@H](CCc1ccccc1)N[C@H]1CS[C@H](c2cccs2)CN(CC(=O)O)C1=O [Temocapril HCl],0.889,1.23,0.83,1.04
CC(C)c1cc(-c2n[nH]c(=O)n2-c2ccc3c(ccn3C)c2)c(O)cc1O [Ganetespib (STA-9090)],0.299,0.204,0.248,0.206
